Test [1] is described as follows: AP1 Signaling Pathway (AID 357; active = well fitted curve in either direction with a large enough effect, not every such curve was filed as active;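 also: ME-180 reporter cells stimulated with EGF at its EC50 level; % is scaled to controls: 0 for no effect and ±100 for the full control effect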). The method in brief:
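A ratiometric CCF4 readout (405 nm excitation; 460 and 530 nm emission) quantified AP-1-driven beta-lactamase in ME-180 cells after 5 h with compound and EC50 EGF; AC50 values were derived for activators and inhibitors.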

Test [2] can be described thus: Stat Signaling Pathway (AID 446; active = well fitted curve in either direction with a large enough effect, not every such curve was filed as active;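 also: ME-180 cervical cancer cells given 40 pM IL-6 alongside compound; SIE-controlled beta-lactamase reporter measured as 460/530 nm FRET emission ratio; % is scaled to controls: 0 for no effect and ±100 for the full control effect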). A digest of the protocol:
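Emission at 460 and 530 nm (excitation 405 nm) reports SIE-controlled beta-lactamase in ME-180 cells. Cells received compound with 40 pM IL-6 for 5 hrs at 37 C; data scaled between 300 pM IL-6 and 125 nM JAK-inhibitor controls.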

In test [3] the target is Glucocorticoid receptor (Homo sapiens) (UniProt P04150). Put plainly: GR-EFC Redistribution (AID 451; calls by dose curve; also: potency is read from the fitted curve at half-maximal effect). The following applies: CHO-K1 GR-EFC translocation, beta-gal luminescence, 2 h. A digest of the protocol: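 CHO-K1 cells expressing nuclear EA and GR-ED fragments of b-gal; compounds titrated up to 46 uM final, 2 h at 37 C. GR nuclear translocation read as complemented b-gal luminescence after 1 h RT detection.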
Chain of Glucocorticoid receptor (Homo sapiens) (P04150 whole entry, looked up, the tested form may be a part): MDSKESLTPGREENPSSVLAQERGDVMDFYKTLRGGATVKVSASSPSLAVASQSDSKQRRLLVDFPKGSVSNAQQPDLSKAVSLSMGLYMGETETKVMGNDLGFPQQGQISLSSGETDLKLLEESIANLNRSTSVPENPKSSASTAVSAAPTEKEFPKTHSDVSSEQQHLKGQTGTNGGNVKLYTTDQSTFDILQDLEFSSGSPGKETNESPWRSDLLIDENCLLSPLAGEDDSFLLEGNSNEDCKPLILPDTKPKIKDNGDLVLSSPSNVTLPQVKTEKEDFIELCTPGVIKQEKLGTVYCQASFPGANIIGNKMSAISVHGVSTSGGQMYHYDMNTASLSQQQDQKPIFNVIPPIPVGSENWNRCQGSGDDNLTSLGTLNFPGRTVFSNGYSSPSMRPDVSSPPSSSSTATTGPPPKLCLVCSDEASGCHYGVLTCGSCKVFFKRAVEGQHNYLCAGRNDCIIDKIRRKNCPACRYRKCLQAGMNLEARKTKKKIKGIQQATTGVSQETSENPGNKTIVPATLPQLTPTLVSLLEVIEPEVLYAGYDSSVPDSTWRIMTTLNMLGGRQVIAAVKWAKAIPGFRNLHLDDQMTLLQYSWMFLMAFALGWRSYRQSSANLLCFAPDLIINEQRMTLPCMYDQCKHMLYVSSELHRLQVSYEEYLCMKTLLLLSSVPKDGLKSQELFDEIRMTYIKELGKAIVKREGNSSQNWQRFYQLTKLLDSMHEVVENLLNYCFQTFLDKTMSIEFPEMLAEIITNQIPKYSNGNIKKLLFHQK

In test [4] the target is Mitogen-activated protein kinase 10 (Mus musculus) (UniProt Q61831). Kind of test: JNK3 AlphaScreen Assay (AID 530; active = well fitted curve in either direction with a large enough effect, not every such curve was filed as active;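 also: kinase came from lysate of stimulated human HepG2 cells; signal reports phosphorylation of biotinylated GST-cJun 1-79 at Ser73 with 10 µM ATP; % is scaled to controls: 0 for no effect and ±100 for the full control effect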). A digest of the protocol:
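Activity was read by AlphaScreen after JNK3-containing HepG2 lysate (cytokine pre-activated) phosphorylated biotinylated GST-cJun with 10 uM ATP at room temperature. Phospho-Ser73 cJun antibody with Protein-A acceptor beads provided detection.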
On the technique in general: Alpha assays give light when donor and acceptor beads are brought close together.

For test [5], the target named is 3',5'-cyclic-AMP phosphodiesterase 4B (Homo sapiens) (UniProt Q07343). Kind of test: qHTS Assay for Inhibitors of PDE-IV (AID 607; active = well fitted activation curve with a large enough effect in the main read-out, with a control signal flat, not every such curve was filed as active; also: % of control where 0% means no effect). The method in brief: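 The readout is membrane depolarisation from a cAMP-sensing CNG channel, detected with a potential dye at ex 535/em 590. Cells were HEK293-derived (endogenous PDE-IV) at 1000 cells/well, titrated up to 22.9 uM final.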
Chain of 3',5'-cyclic-AMP phosphodiesterase 4B (Homo sapiens) (Q07343 whole entry, looked up): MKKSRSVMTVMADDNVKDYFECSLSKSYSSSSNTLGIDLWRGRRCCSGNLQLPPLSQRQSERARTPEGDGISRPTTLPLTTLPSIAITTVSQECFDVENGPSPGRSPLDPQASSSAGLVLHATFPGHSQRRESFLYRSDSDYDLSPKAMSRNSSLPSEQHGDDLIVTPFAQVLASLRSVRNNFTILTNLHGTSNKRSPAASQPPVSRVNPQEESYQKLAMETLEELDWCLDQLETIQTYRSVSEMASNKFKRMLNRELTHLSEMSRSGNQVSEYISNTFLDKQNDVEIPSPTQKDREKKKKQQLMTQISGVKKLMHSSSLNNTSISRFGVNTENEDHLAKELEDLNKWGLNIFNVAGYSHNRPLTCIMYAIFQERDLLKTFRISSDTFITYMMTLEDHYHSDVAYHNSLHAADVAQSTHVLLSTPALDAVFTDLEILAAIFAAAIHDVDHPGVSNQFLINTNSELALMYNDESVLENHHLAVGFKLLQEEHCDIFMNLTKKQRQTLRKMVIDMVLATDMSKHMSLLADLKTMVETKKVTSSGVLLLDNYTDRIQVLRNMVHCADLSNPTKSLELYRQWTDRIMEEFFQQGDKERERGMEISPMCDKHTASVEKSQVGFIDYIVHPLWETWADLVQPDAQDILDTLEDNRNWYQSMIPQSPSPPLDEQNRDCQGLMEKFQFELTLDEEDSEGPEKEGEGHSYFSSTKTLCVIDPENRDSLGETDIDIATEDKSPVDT
(In general: qHTS replaces the single test concentration by a dilution series.)

The target in test [6] is Cytochrome P450 3A4 (Homo sapiens) (UniProt P08684). Put plainly: qHTS Assay for Activators of Cytochrome P450 3A4 (AID 885). Also: nearly all actives have a fitted effect of over 65% in size. Also: potency is read from the fitted curve at half-maximal effect. The method in brief: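 Activators are scored by enhanced luminescence from CYP3A4 conversion of luciferin-PPXE (25uM, equal to KM) to luciferin, after 60 min at RT with an NADPH-regenerating system.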
Chain of Cytochrome P450 3A4 (Homo sapiens) (P08684 whole entry, looked up): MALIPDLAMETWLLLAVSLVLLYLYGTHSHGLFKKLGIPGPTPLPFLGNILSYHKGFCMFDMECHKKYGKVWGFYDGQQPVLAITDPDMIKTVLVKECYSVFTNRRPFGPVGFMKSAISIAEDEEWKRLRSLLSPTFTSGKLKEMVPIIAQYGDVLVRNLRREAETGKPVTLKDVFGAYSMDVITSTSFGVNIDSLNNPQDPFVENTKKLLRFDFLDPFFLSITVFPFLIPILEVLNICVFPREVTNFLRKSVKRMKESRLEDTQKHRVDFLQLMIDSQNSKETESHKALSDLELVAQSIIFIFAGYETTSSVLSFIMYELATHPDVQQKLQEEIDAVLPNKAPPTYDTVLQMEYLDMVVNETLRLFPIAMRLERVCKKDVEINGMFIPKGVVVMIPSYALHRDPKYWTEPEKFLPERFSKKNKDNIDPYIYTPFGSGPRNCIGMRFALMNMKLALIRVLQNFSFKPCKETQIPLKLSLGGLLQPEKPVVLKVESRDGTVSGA
A short description of test [7]: qHTS Assay for Lipid Storage Modulators (AID 1519; calls by dose curve; as to activity change, negative = inhibition: % is scaled to controls: 0 for no effect and ±100 for the full control effect). The following applies: Drosophila S3 cells, BODIPY lipid droplet/cell ratio, laser cytometry, cells loaded with oleic acid. A digest of the protocol: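 Cells seeded at 5,000 per well were treated with compounds over a concentration series and loaded with oleic acid (400 uM, as added). Lipid droplet fluorescence (488 nm excitation, 500-530 nm channel) was read by laser-scanning cytometry and normalized to 20 uM Triacsin C.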

Test [8] addresses Cytochrome P450 1A2 (Homo sapiens) (UniProt P05177). Kind of test: p450-cyp1a2 (AID 410; calls by dose curve; also: potency is read from the fitted curve at half-maximal effect;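 as to activity change, negative = inhibition: -100% = full effect of reference inhibitor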). The method in brief:
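Luminescent demethylation readout: Luciferin-ME (100uM, equal to Km) turned over by 20nM CYP1A2 for 60 min at room temperature after NADPH regeneration addition, following 10 min compound preincubation. Normalization used 57 uM furafylline as full inhibition.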

In test [9] the target is Cytochrome P450 3A4 (Homo sapiens) (UniProt P08684). Kind of test: qHTS Assay for Inhibitors and Substrates of Cytochrome P450 3A4 (AID 884). Also: nearly all actives have a fitted effect of over 50% in size. Also: potency is read from the fitted curve at half-maximal effect. The method in brief:
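Luminescent readout of luciferin produced by CYP3A4 (20 nM) dealkylation of Luciferin-PPXE, 25 uM (its KM). NADPH-driven reaction ran 60 min at RT after 10 min compound preincubation; data scaled to 57 uM ketoconazole as 100% inhibition.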

Test [10] in a line: Confirmation and Secondary Assay for Modulators of Hemoglobin Beta Chain Splicing at IVS2 654 locus (AID 910).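 Also: HeLa cells stably carrying EGFP split by mutant beta-globin IVS2-654 intron; % of control where 0% means no effect.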 A digest of the protocol: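 HeLa cells stably expressing EGFP interrupted by β-globin IVS2-654 intron, seeded overnight in Opti-MEM/2% FCS, then treated 2 days at 37 °C. Restored splicing read as total peak GFP intensity per well by laser scanning cytometry (488 nm excitation, 500–520 nm emission); 500 nM antisense PNA as control.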

Test [11] is described as follows: Confirmation and Secondary Assay for Modulators of Hemoglobin Beta Chain Splicing at IVS2 705 locus (AID 930).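 Also: HeLa cells stably expressing the EGFP-705 splicing reporter; GFP fluorescence per well restored by corrected splicing of the IVS2-705 intron in EGFP; % of control where 0% means no effect.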 A digest of the protocol: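 Stable HeLa line with EGFP disrupted by mutant beta-globin intron 2 (705). Overnight attachment, then 2 days of compound at 37C, 5% CO2. Signal: peak GFP intensity summed over objects 5-250 µm.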
Test [12] has as its target Ubiquitin carboxyl-terminal hydrolase 1 (Homo sapiens) (UniProt O94782). Kind of test: Inhibitors of USP1/UAF1: Pilot qHTS (AID 504865). Also: nearly all actives have a fitted effect of over 35% in size. Also: potency is read from the fitted curve at half-maximal effect. The method in brief:
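Kinetic fluorescence assay: 1nM USP1/UAF1, 15 min compound preincubation, then 150nM Ub-Rho; 480/540 nm.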

Test [13] deals with Glucocorticoid receptor (Homo sapiens) (UniProt P04150). Put plainly: GR-GFP Redistribution (AID 450;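 active = compounds whose dose series gives a full or clear partial fitted curve of increased nuclear translocation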; also: potency is read from the fitted curve at half-maximal effect). The following applies: U2OS GR-GFP nuclear translocation, laser cytometry, 2 h.
A short description of test [14]: S16 Schwann cell PMP22 intronic element firefly luciferase assay (AID 624032). Also: potency is read from the fitted curve at half-maximal effect; nearly all actives have a fitted effect of over 30% in size. The method in brief: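 Rat S16 Schwann cells stably carrying firefly luciferase driven by a PMP22 intronic element, in 10% FBS, treated 24 h at 37 C. ONE-Glo luminescence normalized to PTC124 control and DMSO (0%); curves classed by r2, magnitude and activity.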
[15] abbreviates: measured here: cell count channel max response.
[16] abbreviates: measured here: lipid channel max response.

Molecules are shown by their SMILES. Results filed as inconclusive are left out. Calls of active or inactive are those of the source. Unless noted, calls follow the shape of the dose curve; as a rule, active = well fitted curve in the direction sought with a large enough effect; inconclusive = small, poorly fitted or top-dose-only effect, or another doubt; inactive = no such curve, though single readings can be large; an effect the other way counts as inactive or inconclusive. Where only a bound is given, the exact number is not on record here.

Chain of Ubiquitin carboxyl-terminal hydrolase 1 (Homo sapiens) (O94782 whole entry, looked up): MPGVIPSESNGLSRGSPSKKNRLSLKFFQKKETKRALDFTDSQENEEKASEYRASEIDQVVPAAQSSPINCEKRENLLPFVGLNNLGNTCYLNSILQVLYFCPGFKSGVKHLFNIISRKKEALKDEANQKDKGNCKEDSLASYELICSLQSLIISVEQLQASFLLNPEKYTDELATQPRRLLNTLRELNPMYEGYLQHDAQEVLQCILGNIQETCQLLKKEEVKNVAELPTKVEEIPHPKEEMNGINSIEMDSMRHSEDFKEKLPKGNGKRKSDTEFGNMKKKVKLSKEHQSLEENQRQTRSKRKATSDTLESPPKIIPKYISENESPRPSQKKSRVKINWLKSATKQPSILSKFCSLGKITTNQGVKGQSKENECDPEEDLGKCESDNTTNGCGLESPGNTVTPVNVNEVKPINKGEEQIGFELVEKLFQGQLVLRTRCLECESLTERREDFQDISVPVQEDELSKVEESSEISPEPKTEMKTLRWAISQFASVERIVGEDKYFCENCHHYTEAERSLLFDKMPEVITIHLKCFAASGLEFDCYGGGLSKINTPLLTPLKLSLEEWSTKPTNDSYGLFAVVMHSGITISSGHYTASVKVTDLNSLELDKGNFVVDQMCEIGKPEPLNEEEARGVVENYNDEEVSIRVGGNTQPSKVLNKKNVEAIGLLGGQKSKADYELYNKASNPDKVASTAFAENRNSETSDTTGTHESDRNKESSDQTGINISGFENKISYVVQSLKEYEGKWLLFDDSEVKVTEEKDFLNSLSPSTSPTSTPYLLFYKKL
Chain of Cytochrome P450 1A2 (Homo sapiens) (P05177 whole entry, looked up): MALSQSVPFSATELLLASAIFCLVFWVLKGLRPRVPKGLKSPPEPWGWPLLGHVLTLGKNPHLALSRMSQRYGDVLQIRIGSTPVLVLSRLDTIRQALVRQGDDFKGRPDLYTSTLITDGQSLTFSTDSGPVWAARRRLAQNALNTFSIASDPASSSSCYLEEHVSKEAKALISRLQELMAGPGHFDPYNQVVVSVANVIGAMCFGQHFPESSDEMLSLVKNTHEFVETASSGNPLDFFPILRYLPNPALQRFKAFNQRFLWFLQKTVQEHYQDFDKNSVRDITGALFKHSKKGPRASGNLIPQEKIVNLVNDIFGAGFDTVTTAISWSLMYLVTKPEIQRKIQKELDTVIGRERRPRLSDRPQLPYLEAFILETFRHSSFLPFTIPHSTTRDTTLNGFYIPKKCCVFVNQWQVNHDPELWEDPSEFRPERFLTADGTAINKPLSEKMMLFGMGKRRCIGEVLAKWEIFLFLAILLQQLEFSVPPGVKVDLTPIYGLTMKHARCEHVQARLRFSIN

`CC(C)CN1CCCC2(CCN(C(=O)Oc3ccccc3)CC2)C1`: the result in test [1], in test [2] and in test [4] was inactive. In addition, the Potency in [3] is > 46 µM (inactive). Moreover, the Potency result in test [5] and in [6] was “inactive” throughout.

On to `CC(C)[C@@]1(NC(=O)[C@@H]2C[C@@H]3c4cccc5[nH]cc(c45)C[C@H]3N(C)C2)O[C@@]2(O)C3CCCN3C(=O)[C@H](Cc3ccccc3)N2C1=O` (stereo partly drawn), for which, in [7] (at 57.5 µM (top of the series)), the activity change, negative = inhibition is -0.282% (inactive). The max response in test [7] (setting [15]) was -13.2%; in test [7] (setting [16]) it was -14.4%.

Turning to `COc1ccc2cc1Oc1ccc(cc1)C[C@H]1c3cc(c(OC)cc3CCN1C)Oc1c(OC)c(OC)cc3c1[C@@H](C2)N(C)CC3`, in [7] (at 25.7 µM (top of the series)), the activity change, negative = inhibition was -4.24% (inactive). Also, the max response was -9.67% in [7] (setting [15]) and -10.6% in test [7] (setting [16]).

For the compound `COc1cc2c(c(OC)c1OC)-c1ccc(OC)c(=O)cc1C(NC(C)=O)CC2` (stereo not drawn), the activity change, negative = inhibition in [7] (at 57.5 µM (top of the series)) was 7.05% (inactive). Besides, the values for the max response in test [7] (setting [15]) and in test [7] (setting [16]) were 10.2% and 20.2%, respectively.

Take `O=C(Oc1ccccc1)N1CCC2(CCN(Cc3nccs3)CC2)CC1`: the call in test [1] and in test [2] was inactive. For the same compound, the Potency entry in test [8], in [5] and in test [9] was “inactive” in each case. Also, the Potency in test [3] was > 46 µM (inactive); in test [6] it was 25.1 µM (active).

As to `O=C1c2ccccc2-c2cccc3cccc1c23`, the Potency result in test [6], in test [10], in [11] and in [12] was “inactive” throughout. The activity change, negative = inhibition in [7] (at 57.5 µM (top of the series)) was 15.9% (inactive). Also, the max response in [7] (setting [15]) was 9.47%; in test [7] (setting [16]), 28.5%.

As for `C[C@@H](C(=O)O)c1ccc(-c2ccccc2)c(F)c1`, the activity change, negative = inhibition in test [7] (at 25.7 µM (top of the series)) is 2.45% (inactive). Moreover, the max response worked out at 2.3% in test [7] (setting [15]) and 1.21% in test [7] (setting [16]).

For `O=C(OC1CCN(CCCl)CC1)C(c1ccccc1)c1ccccc1`, the compound was called inactive in [1], in test [2] and in [4]. Further, the Potency in test [8] was 12.6 µM (active); in [13], > 46 µM (inactive); in test [3] it was > 46 µM (inactive). Further, the Potency entry in [5] and in test [6] was “inactive” in each case. Moreover, in test [7] (at 57.5 µM (top of the series)), the activity change, negative = inhibition was 0.755% (inactive). Also, the max response is -17.2% in test [7] (setting [15]) and -14.8% in test [7] (setting [16]).

Turning to `CC(C)C[C@H]1C(=O)N2CCCC2[C@]2(O)O[C@](NC(=O)[C@@H]3C=C4c5cccc6[nH]c(Br)c(c56)C[C@H]4N(C)C3)(C(C)C)C(=O)N12` (stereo partly drawn), in test [7] (at 57.5 µM (top of the series)), the activity change, negative = inhibition was -0.407% (inactive). For the same compound, the max response in test [7] (setting [15]) was -32%; in [7] (setting [16]), -33.2%. In test [14], the Potency is 8.09 µM (active).

Consider `CNC(=O)O/N=C/C(C)(C)SC`, for which the compound was classed as inactive in [4]. In addition, the Potency entry in test [9], in test [10], in test [11] and in [12] was “inactive” in each case. Besides, in test [7] (at 57.5 µM (top of the series)), the activity change, negative = inhibition is 7.39% (inactive). The max response in [7] (setting [15]) amounted to 14.3%; in [7] (setting [16]) it was 23.9%.

Consider `CCOCN(C(=O)CCl)c1c(C)cccc1CC`, for which the compound was classed as inactive in test [4]. The Potency entry in test [9], in test [10], in test [11] and in test [12] was “inactive” each time. The Potency in test [6] was 15.8 µM (active). Besides, the activity change, negative = inhibition in test [7] (at 57.5 µM (top of the series)) was 0.371% (inactive). For the same compound, the max response in [7] (setting [15]) is -6.11%; in test [7] (setting [16]), -5.22%.

Turning to `COc1cc2c(cc1O)CC1c3c(cc(O)c(OC)c3-2)CCN1C` (stereo not drawn), the Potency result in test [6], in test [10] and in [11] was “inactive” in each case. Further, the activity change, negative = inhibition in test [7] (at 57.5 µM (top of the series)) was 9.81% (inactive). The max response is 24.1% in test [7] (setting [15]) and 38.2% in [7] (setting [16]).

As for `COc1cc2c(cc1-c1cc3cc4ccoc4cc3oc1=O)OCO2`, the Potency in test [9] was 0.398 µM (active); in [12] it was 50.1 µM (active). Besides, the Potency result in test [6] and in test [11] was “inactive” each time. The activity change, negative = inhibition in test [7] (at 57.5 µM (top of the series)) is 16.5% (inactive). Further, the figures for the max response in test [7] (setting [15]) and in test [7] (setting [16]) were 6.63% and 25.9%, respectively.

In the case of `COc1ccc2cc1Oc1ccc(cc1)CC1c3cc(c(OC)cc3CCN1C)Oc1c(OC)c(OC)cc3c1C(C2)N(C)CC3` (stereo not drawn), the activity change, negative = inhibition in test [7] (at 57.5 µM (top of the series)) is 6.58% (inactive). In addition, the max response in [7] (setting [15]) was -1.03%; in test [7] (setting [16]), 6.79%.

As for `CC(CCC(=O)O)C1CCC2C3C(=O)CC4CC(=O)CC[C@@]4(C)C3CC(=O)[C@]12C` (stereo partly drawn), in [7] (at 57.5 µM (top of the series)), the activity change, negative = inhibition is 1.06% (inactive). Moreover, the max response was determined as 16% in test [7] (setting [15]) and 21.9% in test [7] (setting [16]).
